Compounds with a hit are over-represented: about 3.7% of the library has one in this group of screens.
BoNT F protease – BoNT/F light chain protease inhibitors, primary screen, biochemical, flow cytometry, MLPCN library | hit rate 0.22% among 360,000 | AID 588497, 2011 | Botulinum neurotoxin type F light chain protease (Clostridium botulinum) | inhibition, % at 10 µM | Multiplex microsphere protease cleavage assay; in the data active = inhibition above about 35%, passing the limit was not always enough; inconclusive = no clear call, values can overlap the other calls; also: plate controls were buffer without enzyme for full effect and enzyme alone for no effect
Anthrax LF prot – Bacillus anthracis LF protease inhibitors, primary screen, biochemical, multiplex microsphere, MLPCN library. inhibition, % at 10 µM. Lethal factor (Bacillus anthracis), P15917. hit rate 0.12% among 360,000. multiplex microsphere protease cleavage assay; also: plate controls were buffer without enzyme for full effect and enzyme alone for no effect
Target sequence (P15917 whole entry, looked up): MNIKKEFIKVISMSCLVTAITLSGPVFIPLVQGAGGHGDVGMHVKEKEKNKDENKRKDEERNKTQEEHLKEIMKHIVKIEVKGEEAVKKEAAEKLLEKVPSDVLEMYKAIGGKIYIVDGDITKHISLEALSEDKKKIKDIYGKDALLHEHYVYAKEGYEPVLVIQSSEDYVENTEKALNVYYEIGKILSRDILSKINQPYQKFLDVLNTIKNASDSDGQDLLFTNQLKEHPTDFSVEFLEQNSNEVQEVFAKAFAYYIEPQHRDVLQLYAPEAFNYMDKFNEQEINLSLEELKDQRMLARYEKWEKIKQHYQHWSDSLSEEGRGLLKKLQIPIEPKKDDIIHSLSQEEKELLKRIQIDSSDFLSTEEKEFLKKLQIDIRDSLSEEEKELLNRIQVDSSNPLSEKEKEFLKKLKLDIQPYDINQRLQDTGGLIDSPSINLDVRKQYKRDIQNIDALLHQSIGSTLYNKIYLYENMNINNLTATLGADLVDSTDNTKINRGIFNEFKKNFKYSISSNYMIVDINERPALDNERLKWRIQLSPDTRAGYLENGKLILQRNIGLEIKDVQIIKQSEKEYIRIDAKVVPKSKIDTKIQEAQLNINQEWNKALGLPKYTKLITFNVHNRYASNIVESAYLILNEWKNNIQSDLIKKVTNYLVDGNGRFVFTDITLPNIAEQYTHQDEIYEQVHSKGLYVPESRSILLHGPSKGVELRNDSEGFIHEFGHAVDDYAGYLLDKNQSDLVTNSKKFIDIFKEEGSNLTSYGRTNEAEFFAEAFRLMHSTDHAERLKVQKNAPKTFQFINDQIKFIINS
Bead autofluor – compound fluorescence in toxin protease inhibitor counterscreen | compound autofluorescence counterscreen, microsphere flow cytometry; hits give high values | fluorescence intensity (concentration not given with the values) | hit rate 3.1% among 360,000; in the data active = fluorescence intensity above about 16000; inconclusive = no clear call, values can overlap the other calls
BoNT-A LC inh2 – BoNT/A light chain protease inhibitors, primary screen, biochemical, flow cytometry, MLPCN library | multiplex microsphere protease substrate cleavage | hit rate 0.17% among 360,000 | Botulinum neurotoxin type A light chain protease (Clostridium botulinum A str. ATCC 3502) | inhibition, % at 10 µM; also: plate controls were buffer without enzyme for full effect and enzyme alone for no effect
MazEF act – activators of E. coli MazEF toxin-antitoxin RNase, primary screen, biochemical, fluorescence, uHTS; Endoribonuclease toxin MazF (Escherichia coli (strain K12)), P0AE70; FAM/BHQ RNA-DNA oligo cleavage fluorescence, 5 h; activation, % at 20 µM; hit rate 0.32% among 350,000; in the data active = activation above about 50%
An asterisk follows results filed as active; ? = inconclusive; . = no result given. Rule as the data show it, unless noted: active = inhibition above about 30%; inconclusive = no clear call, values can overlap the other calls; inactive = below that.

SMILES	BoNT F protease	Anthrax LF prot	Bead autofluor	BoNT-A LC inh2	MazEF act
O=c1c2ccccc2nc(/C=C/c2ccc([N+](=O)[O-])o2)n1-c1ccc(O)cc1	-6.5	-2.8	4637	-0.5	42.6
CC(O)CNc1ccc([N+](=O)[O-])c2cccnc12 (stereo not drawn)	-4.0	-1.5	2237	0.1	5.7
CCOC(=O)CC1=NN(c2ccccc2)C(=O)C1	-4.2	-0.5	2572	0.0	2.4
CCN1C(=O)CSc2ccc(C(=O)OC)cc21	-7.1	-3.0	5924	-0.4	4.0
N#CC1=C(SCC(=O)NC23CC4CC(CC(C4)C2)C3)NC(=O)C(C#N)C12CCCCC2 (stereo not drawn)	-0.2	1.0	9067	0.0	0.1
CSc1ccccc1C(=O)OCC(=O)Nc1c(C)n(C)n(-c2ccccc2)c1=O	5.1	-4.0	3943	-0.5	11.6
Oc1cc2c(cc1O)C1c3ccc(O)c(O)c3OCC1(O)C2 (stereo not drawn)	-25.4	-20.3	3952	-5.9	263.9*
COc1ccc(S(=O)(=O)Cc2ccc(C(=O)N3CCC4(CC3)OCCO4)o2)cc1	0.4	-4.0	19527*	1.2	1.9
Nc1nc(=O)n(C2CCCCO2)cc1Br (stereo not drawn)	-3.2	-0.8	4059	0.2	10.1
Cc1c(C(=O)NCc2ccccc2C(F)(F)F)sc(=O)n1Cc1ccc(Cl)c(Cl)c1	-5.2	-6.9	5740	0.0	.
COc1ccc(CN2C(=O)CN(C3CCCCCC3)C(=O)C2c2ccc(OC)c(OC)c2)cc1 (stereo not drawn)	-1.7	-1.2	10137	-0.6	-1.9
C[C@H]1CN([C@@H](C)CO)C(=O)CCCn2cc(nn2)CO[C@@H]1CN(C)C(=O)Nc1ccc(-c2cccs2)cc1	0.6	-2.1	4167	-0.1	.
Cc1ncc(CN2CCC(n3nccc3NC(=O)c3ccccc3)CC2)s1	-2.3	-2.6	5760	-1.6	-5.7
COc1ccc(C2=NOC3(CC(=O)N(c4ccc(F)cc4)C3=O)C2)c(OC)c1 (stereo not drawn)	6.7	1.6	15217	5.2	-6.1
O=C1Nc2ccccc2C12OCC1(CO2)COC2(OC1)C(=O)Nc1ccccc12 (stereo not drawn)	?	?	?	?	3.6
CCn1c(COc2ccccc2C)nnc1SCC(=O)Nc1ccc2c(c1)OCCO2	-2.2	1.5	20676*	?	-2.2
OC(c1ccc(OCc2ccccc2)cc1)c1nnc(-c2ccccc2)o1 (stereo not drawn)	-7.8	0.3	2914	-0.8	96.1*
CCc1nc2sc3ccccc3c(=O)c2c(=O)n1CCOC	1.0	-3.9	19591*	1.3	-15.5
Cc1c(Cl)cccc1NC(=O)C(=O)NNC(=O)c1ccccc1F	-13.7	4.4	4509	-1.3	5.7
CCOc1ccc(OCCSc2nc(C)cc(=O)[nH]2)cc1	-1.6	-0.2	2771	-0.3	1.8
CC(C)(C)OC(=O)NC(CCCCNC=O)C(=O)O (stereo not drawn)	1.7	-2.2	23419*	0.2	1.2
COc1ccccc1OCC(O)Cn1c(=N)n(Cc2ccccc2)c2ccccc21 (stereo not drawn)	-1.3	-2.3	24188*	-0.6	16.6
Cc1cccc(N2CCN(C(=O)CCNC(=O)Cn3ccc4ccccc4c3=O)CC2)c1C	10.1	-18.8	19164*	?	3.0
Cn1nnnc1SCc1cccc(CSc2nnnn2C)n1	3.6	-7.8	15289	3.2	9.5
COc1ccc(N2C(=O)CC(N3CCN(c4ccc(Cl)cc4)CC3)C2=O)cc1 (stereo not drawn)	22.8	-9.0	3480	-0.5	9.3
SMILES	BoNT F protease	Anthrax LF prot	Bead autofluor	BoNT-A LC inh2	MazEF act
CCOCCCNC(=S)NNC(=O)CCn1nc(C)c(Br)c1C	-4.7	-0.6	24089*	-5.2	-9.5
COC(=O)c1ccc(/C=N\N2CCN(Cc3ccc(C)cc3)CC2)cc1	-2.7	-8.3	16594*	?	-6.2
Cc1ccc(NC(=O)CSCC(=O)N(C)CC(=O)Nc2cccc3ccccc23)cc1	-4.1	-1.8	6387	-1.6	-11.5
COc1ccc(C(=O)n2nc(-c3ccco3)nc2SC)cc1OC	11.1	-1.6	4447	0.7	108.8*
O=C(CCN1CCCCC1)Nn1c(=S)[nH]c2ccccc2c1=O	-2.7	-2.5	23257*	?	-0.9
Cc1ccccc1OCc1nc2ccccc2[nH]1	-7.1	-8.0	4674	-2.5	5.4
CCc1c(C)sc(NC(=S)N2CCN(C(=O)C3CCCO3)CC2)c1C(=O)OC (stereo not drawn)	-285.9	-42.8	51235*	-161.8	15.2
O=c1c2ccccc2c(C=Nc2ccccc2O)c(O)n1-c1nccs1	0.4	1.2	4475	-0.4	278.2*
COc1ccccc1CNC(=O)c1ccccc1NS(C)(=O)=O	0.4	0.2	20558*	0.1	-3.6
CCOC(=O)C1CCN(Cc2ccc(C(=O)OC)cc2)CC1	-2.6	-2.2	23791*	-1.3	1.1
c1ccc2c(c1)ccn2CCCN1CCCCC1	-5.2	0.8	4054	-0.4	8.0
CCCCn1c(O)c2n(c1=O)Cc1ccccc1N=C2c1ccccc1	-8.6	-9.3	5679	-0.2	.
CCOC(=O)N1CCN(C(=S)Nc2cccc(C)c2)CC1	-4.4	-13.0	23824*	-1.8	-3.4
COc1ccc(C2CCCCCN2C(=O)C2CCN(S(=O)(=O)c3ccc(C)cc3)CC2)cc1 (stereo not drawn)	-0.3	0.1	3841	0.0	-5.3
O=C(Cc1cccs1)N1CCC2(CC1)OCCO2	-0.9	-0.5	20223*	-1.9	-5.4
O=C(Cn1cc([N+](=O)[O-])ccc1=O)NCc1ccc(Cl)cc1Cl	2.8	1.7	5264	1.2	-0.7
CC(C)C(=O)Nc1cccc(NC(=S)NC(=O)c2ccc([N+](=O)[O-])cc2)c1	-4.3	-1.2	22965*	?	6.1
Cn1c(=O)c2c(ncn2CC(=O)N(Cc2ccccc2)c2ccccn2)n(C)c1=O	-1.8	0.0	23173*	0.4	4.9
Cc1ccc(S(=O)(=O)NC(=O)C2(C)CCN2C(=O)Cc2ccc(C(C)(C)C)cc2)cc1 (stereo not drawn)	2.4	-1.1	3986	-0.1	.
Cc1cccc(N(C)S(=O)(=O)c2ccc3[nH]c(=O)c(=O)[nH]c3c2)c1	-1.2	3.6	16965*	?	-12.3
C(=N\Nc1nc(-c2ccccc2)cs1)/c1cccnc1	-9.9	-5.9	23863*	-4.9	-5.6
O=C(NCc1ccc2c(c1)OCO2)c1ccc(Cl)c(S(=O)(=O)N2CCOCC2)c1	-2.2	-0.1	23645*	0.7	13.2
COc1ccc(N2CCCC2)c(NC(=O)c2ccc(Br)o2)c1	4.3	-2.4	4184	2.4	62.6*
CN1C(=O)NC(c2ccccc2)C2=C1CN(CCc1ccccc1)C2=O (stereo not drawn)	-1.5	0.0	20821*	?	-4.2

Screens deposited in PubChem BioAssay by several laboratories.
